Reference: PubChem BioAssay
Values joined by “and” are separate entries in the source; they are usually repeats but may differ in a detail not shown here. Equal values may be shown once. For some of these results: Entries with a potency or affinity are not part of this list. Active and inactive are the calls of the source.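 How the source made its calls, unless noted: active means compounds whose cell count with miR-34 switched on is under 0.7 times the count with it off; inactive means the rest.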 Residues, ends and D or L forms follow the SMILES beside them.

Tests used:
[1] = blockers of polyQ-driven CASP3 activation – cell-based (AID 1583); conditions: polyglutamine-induced caspase-3 activation, cell assay; stronger effect = higher value;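 tested at 10 µM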
[2] = yeast 75Q aggregation reduction – 75Q-TubU reporter (AID 1593); conditions: Yeast 75Q polyglutamine aggregation reporter
[3] = restoration of touch response, mutant HTT neurons – whole organism, C. elegans mechanosensory neurons, N-terminal huntingtin (AID 1599); conditions: C. elegans polyQ-huntingtin mechanosensory neurons, stronger effect = higher value
[4] = blockers of cytochrome c efflux from mitochondria – biochemical, purified mitochondria (AID 1603); conditions: stronger effect = lower value;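 further: mouse liver mitochondria challenged with calcium chloride; signal normalized to the plate average as 100%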
[5] = polyglutamine aggregate formation blockers (AID 1604); conditions: polyglutamine-induced protein aggregation inhibition assay; stronger effect = higher value; tested at 2.5 µM
[6] = glutamate transport activators, MN-1 cells, MN-1 cell line (AID 1612); conditions: MN-1 motor neuron cells, stronger effect = higher value;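 further: tested at 1 µM final; 0% = mean of DMSO vehicle wells on each plate; positive means more glutamate uptake than control and negative means less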
[7] = GFP-Q80 aggregate reduction, neuronal-like cells, cell-based, NGF-treated PC12, GFPQ80 (AID 1614); conditions: PC12 NGF-treated GFP-polyQ80 inclusion reduction;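 further: lower means fewer inclusions and 0 means no inclusions at all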
[8] = 75Q-TubH aggregate inhibition, S. cerevisiae, yeast (AID 1616); conditions: S. cerevisiae 75Q-TubH polyglutamine aggregation suppression; stronger effect = higher value
[9] = P. berghei load reduction in hepatocytes – cell-based, HepG2, luciferase luminescence, HepG2 viability, primary screen (AID 624349; in the data active means parasite load remaining mostly below about 12%, no sharp cut-off; inactive means mostly above about 10%;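 further: 100% = mean of DMSO negative control wells on the same plate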); conditions: P. berghei liver stage in HepG2, luciferase luminescence, concentration not given here; parasite load remaining: stronger effect = lower value; viability: measured here: HepG2 viability without parasites
[10] = EMT-state selective cytotoxicity in co-culture – imaging, PC-3E GFP, TEM4-18 mCherry, primary screen (AID 1345086;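 active means compounds killing one labelled cell type while sparing the other, by normalised counts and ratio limits, not self-fluorescent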;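 on all read-outs here: cells exposed to compound for 72 h before imaging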;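 on red/green cell ratio (normalised): normalised mesenchymal count divided by normalised epithelial count so high means epithelial killing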); conditions: PC-3E GFP / TEM4-18 mCherry co-culture, imaging cell counts, at 1 µM; for red/green cell ratio (normalised): actives lie on both sides, counts scaled to control wells, 1 = unselective
[11] = viability loss with induced miR-34 in A549 – imaging, A549 dox-inducible miR-34, nuclei and caspase counts, primary screen (AID 1347080); conditions: A549 miR-34 inducible, Hoechst nuclei count, 48 h
[12] = target: Mitogen-activated protein kinase 7 (Homo sapiens) (UniProt Q13164); test: Gal4-ERK5 driven luciferase induction – cell-based, HTS, primary screen (AID 1508626;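 active means luciferase signal above three times the same-plate solvent-only control wells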;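 further: luciferase driven by Gal4-ERK5 fusion binding five Gal4 sites before minimal TATA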); conditions: HeLa Gal4-ERK5 transactivation, 18 h, at 5 µM, stronger effect = higher value
[13] = target: NAD(+) hydrolase SARM1 (Homo sapiens) (UniProt Q6SZW1); test: blocking NAD cleavage by SARM1 SAM-TIR – cell lysate, NAD-Glo luminescence (AID 1508614;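 active means compound whose remaining NAD level is above about 45 nM, limit read from the data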); conditions: SAM-TIR HEK293T lysate NADase, at 1 µM, stronger effect = higher value
[14] = measured here: epithelial PC-3E GFP cell survival
[15] = measured here: mesenchymal TEM4-18 mCherry cell survival
[16] = stronger effect = lower value, cell number ratio, induced over uninduced
[17] = measured here: relative caspase fold change +Dox/-Dox
[18] = measured here: total cells with miR-34 induction, stronger effect = lower value
[19] = measured here: total cells without miR-34 induction

Chain of Mitogen-activated protein kinase 7 (Homo sapiens) (Q13164 whole entry, looked up, the tested form may be a part): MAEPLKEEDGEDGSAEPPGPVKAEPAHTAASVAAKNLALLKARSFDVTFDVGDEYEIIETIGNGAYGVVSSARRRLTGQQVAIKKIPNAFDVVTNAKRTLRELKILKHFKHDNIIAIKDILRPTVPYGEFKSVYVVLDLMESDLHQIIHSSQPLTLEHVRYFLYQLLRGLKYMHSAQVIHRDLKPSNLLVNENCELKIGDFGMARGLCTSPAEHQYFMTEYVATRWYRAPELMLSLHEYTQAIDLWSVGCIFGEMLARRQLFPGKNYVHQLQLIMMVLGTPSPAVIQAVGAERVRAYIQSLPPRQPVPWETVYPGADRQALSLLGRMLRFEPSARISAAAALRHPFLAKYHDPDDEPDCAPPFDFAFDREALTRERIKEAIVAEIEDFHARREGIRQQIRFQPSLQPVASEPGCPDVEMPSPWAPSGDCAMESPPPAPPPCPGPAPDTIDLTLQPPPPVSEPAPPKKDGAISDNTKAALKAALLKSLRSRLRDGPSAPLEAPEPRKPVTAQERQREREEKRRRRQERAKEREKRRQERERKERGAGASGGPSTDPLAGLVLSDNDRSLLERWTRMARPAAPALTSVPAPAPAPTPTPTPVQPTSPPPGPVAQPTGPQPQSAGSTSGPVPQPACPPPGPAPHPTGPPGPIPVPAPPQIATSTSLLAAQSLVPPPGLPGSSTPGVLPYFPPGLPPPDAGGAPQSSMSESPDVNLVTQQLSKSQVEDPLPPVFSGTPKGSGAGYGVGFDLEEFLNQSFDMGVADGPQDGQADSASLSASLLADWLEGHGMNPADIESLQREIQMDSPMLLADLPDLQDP
Chain of NAD(+) hydrolase SARM1 (Homo sapiens) (Q6SZW1 whole entry, looked up): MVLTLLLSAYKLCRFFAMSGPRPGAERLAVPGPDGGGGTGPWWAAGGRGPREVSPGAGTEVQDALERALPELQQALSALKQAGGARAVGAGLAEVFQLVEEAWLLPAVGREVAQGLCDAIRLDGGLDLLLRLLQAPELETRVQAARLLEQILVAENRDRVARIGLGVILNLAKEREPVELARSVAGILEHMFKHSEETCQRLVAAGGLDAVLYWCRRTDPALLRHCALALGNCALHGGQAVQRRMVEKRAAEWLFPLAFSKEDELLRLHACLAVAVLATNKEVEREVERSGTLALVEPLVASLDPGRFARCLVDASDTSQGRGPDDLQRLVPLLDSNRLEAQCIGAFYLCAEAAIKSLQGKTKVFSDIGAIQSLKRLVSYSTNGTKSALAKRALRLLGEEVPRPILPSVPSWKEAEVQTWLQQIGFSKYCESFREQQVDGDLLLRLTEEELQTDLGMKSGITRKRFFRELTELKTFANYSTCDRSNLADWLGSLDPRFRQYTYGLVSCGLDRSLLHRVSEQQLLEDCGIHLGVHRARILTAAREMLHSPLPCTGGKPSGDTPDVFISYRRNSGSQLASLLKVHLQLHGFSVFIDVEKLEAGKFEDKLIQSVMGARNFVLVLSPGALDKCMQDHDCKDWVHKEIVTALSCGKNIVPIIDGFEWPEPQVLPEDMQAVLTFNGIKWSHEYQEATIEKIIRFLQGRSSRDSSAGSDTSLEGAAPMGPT

Cc1c(C)c2c(c(C)c1O)CCC(C)(CCCC(C)CCCC(C)CCCC(C)C)O2 (centres undefined)
inhibition [1]: 25.1% | score [2]: -0.94 | rescue above control [3]: -0.91 | cytochrome c release ratio [4]: 1.24 | inhibition of aggregation [5]: 78.9% | glutamate uptake change [6]: -4.89% | inclusion score [7]: 2 | aggregation suppression score [8]: 0.219 | parasite load remaining [9]: 67.5% (inactive) | viability [9]: 90.7% | red/green cell ratio (normalised) [10]: 1.01 (inactive) | normalised cell number [10, 14]: 0.82 | normalised cell number [10, 15]: 0.83 | fold change [11, 16]: 0.899 (inactive) | fold change [11, 17]: 1.09 | cell count [11, 18]: 10700 | cell count [11, 19]: 11900 | luciferase signal [12]: 44 AU (inactive)

FC(F)(F)COCC(F)(F)F
parasite load remaining [9]: 45.8% (inactive) | viability [9]: 107% | red/green cell ratio (normalised) [10]: 0.7 (inactive) | normalised cell number [10, 14]: 1.25 | normalised cell number [10, 15]: 0.88 | fold change [11, 16]: 0.879 (inactive) | fold change [11, 17]: 0.825 | cell count [11, 18]: 10400 | cell count [11, 19]: 11900 | remaining NAD [13]: 10 nM (inactive) | luciferase signal [12]: 60 AU (inactive)

C[N+](C)(C)C[C@H](O)CC(=O)[O-]
parasite load remaining [9]: 53.1% (inactive) | viability [9]: 99.7% | red/green cell ratio (normalised) [10]: 1.04 (inactive) | normalised cell number [10, 14]: 0.94 | normalised cell number [10, 15]: 0.98 | fold change [11, 16]: 0.867 (inactive) | fold change [11, 17]: 4.08 | cell count [11, 18]: 11500 | cell count [11, 19]: 13200 | remaining NAD [13]: 10 nM (inactive) | luciferase signal [12]: 32 AU (inactive)

C=C1CC[C@H](O)C/C1=C/C=C1\CCC[C@]2(C)C([C@H](C)/C=C/[C@H](C)C(C)C)CC[C@@H]12 (some centres undefined)
inhibition [1]: 1.02% | score [2]: 0.91 | rescue above control [3]: 1.1 | cytochrome c release ratio [4]: 1.43 | inhibition of aggregation [5]: 63.2% | glutamate uptake change [6]: 0.71% | inclusion score [7]: 3 | aggregation suppression score [8]: 0.441 | parasite load remaining [9]: 81.3% (inactive) and 44.7% (inactive) | viability [9]: 73.5% and 101% | red/green cell ratio (normalised) [10]: 1.11 (inactive) | normalised cell number [10, 14]: 1.28 | normalised cell number [10, 15]: 1.42 | fold change [11, 16]: 0.922 (inactive) | fold change [11, 17]: 2.88 | cell count [11, 18]: 11200 | cell count [11, 19]: 12200

CC(=O)Oc1c(C)cccc1C(=O)O
red/green cell ratio (normalised) [10]: 0.87 (inactive) | normalised cell number [10, 14]: 1.16 | normalised cell number [10, 15]: 1 | fold change [11, 16]: 0.895 (inactive) | fold change [11, 17]: 0.783 | cell count [11, 18]: 8780 | cell count [11, 19]: 9810 | remaining NAD [13]: 10 nM (inactive) | luciferase signal [12]: 56 AU (inactive)

CCCCCCCC/C=C\CCCCCCCC(=O)O
red/green cell ratio (normalised) [10]: 1.2 (inactive) | normalised cell number [10, 14]: 0.8 | normalised cell number [10, 15]: 0.96 | fold change [11, 16]: 0.965 (inactive) and 1.03 (inactive) | fold change [11, 17]: 0.674 and 0.77 | cell count [11, 18]: 8820 and 6040 | cell count [11, 19]: 9140 and 5860 | remaining NAD [13]: 10 nM (inactive)

CC(=O)Oc1c(C)c(C)c2c(c1C)CCC(C)(CCCC(C)CCCC(C)CCCC(C)C)O2 (centres undefined)
inhibition [1]: 1.05% | score [2]: -0.71 | rescue above control [3]: 1.2 | cytochrome c release ratio [4]: 0.62 | inhibition of aggregation [5]: 56.3% | glutamate uptake change [6]: 6.04% | inclusion score [7]: 2 | aggregation suppression score [8]: 0.546 | parasite load remaining [9]: 74.6% (inactive) | viability [9]: 96% | red/green cell ratio (normalised) [10]: 0.9 (inactive) | normalised cell number [10, 14]: 0.92 | normalised cell number [10, 15]: 0.84 | fold change [11, 16]: 0.901 (inactive) | fold change [11, 17]: 1.55 | cell count [11, 18]: 11100 | cell count [11, 19]: 12300 | luciferase signal [12]: 44 AU (inactive)

CC(=O)NS(=O)(=O)c1ccc(NC(=O)c2ccccc2C(=O)O)cc1
red/green cell ratio (normalised) [10]: 0.81 (inactive) | normalised cell number [10, 14]: 1.22 | normalised cell number [10, 15]: 0.99 | fold change [11, 16]: 0.886 (inactive) | fold change [11, 17]: 0.953 | cell count [11, 18]: 8920 | cell count [11, 19]: 10100 | remaining NAD [13]: 10 nM (inactive) | luciferase signal [12]: 100 AU (inactive)

CN1C2CC[C@@H]1CC(OC(=O)[C@H](CO)c1ccccc1)C2 (some centres undefined)
inhibition [1]: 10% | score [2]: 1.23 | rescue above control [3]: 0.71 | cytochrome c release ratio [4]: 1.28 | inhibition of aggregation [5]: 89.7% | glutamate uptake change [6]: -13.3% | inclusion score [7]: 2 | aggregation suppression score [8]: 1.46 | parasite load remaining [9]: 85.7% (inactive) and 75.8% (inactive) | viability [9]: 72.7% and 94.9% | red/green cell ratio (normalised) [10]: 0.96 (inactive) | normalised cell number [10, 14]: 1.11 | normalised cell number [10, 15]: 1.07 | fold change [11, 16]: 0.837 (inactive) | fold change [11, 17]: 0.536 | cell count [11, 18]: 10500 | cell count [11, 19]: 12600

C[C@@H]1CC2C3C[C@H](F)C4=CC(=O)C=C[C@]4(C)[C@@]3(F)[C@@H](O)C[C@]2(C)[C@@]1(O)C(=O)COC(=O)C(C)(C)C (some centres undefined)
inhibition [1]: -23.2% | score [2]: 1.34 | rescue above control [3]: 16 | cytochrome c release ratio [4]: 0.82 | inhibition of aggregation [5]: 39.8% | glutamate uptake change [6]: 27.8% | inclusion score [7]: 2 | aggregation suppression score [8]: 1.12 | parasite load remaining [9]: 119% (inactive) and 74% (inactive) | viability [9]: 76.5% and 90.1% | red/green cell ratio (normalised) [10]: 1.34 (inactive) | normalised cell number [10, 14]: 1 | normalised cell number [10, 15]: 1.35 | fold change [11, 16]: 0.838 (inactive) | fold change [11, 17]: 1.19 | cell count [11, 18]: 6940 | cell count [11, 19]: 8290 | luciferase signal [12]: 20 AU (inactive)

CCC(=O)O[C@H](CC(=O)O)C[N+](C)(C)C
red/green cell ratio (normalised) [10]: 1.18 (inactive) | normalised cell number [10, 14]: 1.03 | normalised cell number [10, 15]: 1.22 | fold change [11, 16]: 0.986 (inactive) | fold change [11, 17]: 0.77 | cell count [11, 18]: 8930 | cell count [11, 19]: 9060 | remaining NAD [13]: 10 nM (inactive)

CC(C)CC1C(=O)N2CCC[C@H]2C2(O)O[C@](NC(=O)C3C=C4c5cccc6[nH]c(Br)c(c56)C[C@H]4N(C)C3)(C(C)C)C(=O)N12 (some centres undefined)
inhibition [1]: 2.51% | score [2]: 1.5 | rescue above control [3]: 6.29 | cytochrome c release ratio [4]: 4.55 | inhibition of aggregation [5]: 72.4% | glutamate uptake change [6]: -22% | inclusion score [7]: 2.5 | aggregation suppression score [8]: 1.46 | parasite load remaining [9]: 49.3% (inactive) and 20% (inactive) | viability [9]: 70.8% and 87% | red/green cell ratio (normalised) [10]: 1.32 (inactive) | normalised cell number [10, 14]: 0.91 | normalised cell number [10, 15]: 1.21 | fold change [11, 16]: 0.852 (inactive) | fold change [11, 17]: 1.96 | cell count [11, 18]: 9430 | cell count [11, 19]: 11100

CC(C)[C@H](NC(=O)[C@H](CC(=O)O)NC(=O)[C@H](CCCCN)NC(=O)[C@@H](N)CCCN=C(N)N)C(=O)N[C@@H](Cc1ccc(O)cc1)C(=O)O (H-RKDVY-OH)
red/green cell ratio (normalised) [10]: 0.91 (inactive) | normalised cell number [10, 14]: 1.09 | normalised cell number [10, 15]: 0.99 | fold change [11, 16]: 0.895 (inactive) | fold change [11, 17]: 0.732 | cell count [11, 18]: 8230 | cell count [11, 19]: 9190 | remaining NAD [13]: 10 nM (inactive)
